Sampled rows, rich in hits. Any-hit rate of the full collection: about 0.64%.
RECQ1 helicase = inhibitors of human RECQ1 DNA helicase. RECQ1 DNA unwinding, red fluorescence kinetic read. hit rate 0.54% among 240,000. AID 2549. Potency, µM (top dose mostly 57.3 µM), for inactives: at the top dose activity, negative = inhibition, actives largely listed as inhibitors;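 note: plate controls were vehicle for no effect and no enzyme for full effect; nearly all actives have a fitted effect of over 30% in size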
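50 nM RECQ1T1 preincubated 15 min with compound in Tris pH 8.0 buffer with MgCl2, DTT, Tween-20 and 2.5 ug/ml poly(dI-dC); started with 200 nM TAMRA/BHQ-2 forked duplex and 2 mM ATP. Unwinding read as fluorescence (525/598 nm), two reads 2 h apart.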
TRb-SRC2 inh = disrupts binding of human TR beta to SRC2; P10828; TRbeta-SRC2 peptide binding, fluorescence polarization; receptor liganded with 1 µM T3; Potency, µM (series often up to 106 µM), for the others: at the highest dose activity change, negative = inhibition, actives largely listed as inhibitors; hit rate 0.065% among 280,000; AID 1469;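 note: plate controls were bound peptide for no effect and peptide without receptor for full effect; nearly all actives have a fitted effect of over 50% in size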
Target sequence (P10828 whole entry, looked up): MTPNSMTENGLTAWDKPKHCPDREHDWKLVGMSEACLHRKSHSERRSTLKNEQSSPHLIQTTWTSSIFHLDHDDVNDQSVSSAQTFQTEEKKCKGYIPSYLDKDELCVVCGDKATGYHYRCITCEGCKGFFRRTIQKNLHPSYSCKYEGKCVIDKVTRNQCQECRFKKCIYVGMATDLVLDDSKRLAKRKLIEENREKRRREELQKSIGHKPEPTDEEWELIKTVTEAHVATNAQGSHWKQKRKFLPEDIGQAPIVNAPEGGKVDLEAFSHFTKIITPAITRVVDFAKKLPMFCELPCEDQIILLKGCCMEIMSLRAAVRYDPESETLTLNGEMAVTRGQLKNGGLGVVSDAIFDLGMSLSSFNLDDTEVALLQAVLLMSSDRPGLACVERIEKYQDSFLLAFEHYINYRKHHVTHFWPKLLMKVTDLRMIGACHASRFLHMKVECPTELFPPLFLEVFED
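Read-out is fluorescence polarization (555 nm excitation, 632 nm emission) of a Texas Red SRC2 coactivator peptide; loss of signal reflects blocked binding to human TRb ligand-binding domain in the presence of 1 uM T3.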
TexasRed fluor = Texas Red fluorescence interference in TRb-SRC2 counter-screen; Potency, µM (highest dose often 106 µM), without a hit: at the highest dose fluorescence change, negative = quenching; hit rate 0.29% among 280,000; TRb/SRC2 Texas Red total fluorescence interference; active = well fitted curve in either direction with a large enough effect; inconclusive = small, poorly fitted or top-dose-only effect
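Flags fluorescent or light-absorbing compounds by total fluorescence, S + 2P, at 555 nm excitation and 632 nm emission. Mixture: 20 nM Texas Red SRC2 peptide, 0.6 uM human TRb LBD, 1 uM T3, 5% DMSO; compound exposure 5 h at ambient temperature.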
BLM helicase inh = blocks DNA unwinding by human BLM helicase. recombinant BLM DNA unwinding, fluorescence dequenching. hit rate 0.2% among 350,000. Potency, µM (highest dose often 56.1 µM), inactives show at the highest dose activity change, negative = inhibition, usual class: inhibitors. P54132;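 note: plate controls were vehicle for no effect and no enzyme for full effect; nearly all actives have a fitted effect of over 35% in size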
* hit, by the source's call; i = inactive; ? = inconclusive; / = no result given; ! = repeats disagree; [ ] = dose if it differs, or a comment. Unless noted, calls come from the whole dose curve; as a rule, active = well fitted curve in the direction sought with a large enough effect; inconclusive = small, poorly fitted or top-dose-only effect, or another doubt; inactive = no such curve, though single readings can be large; an effect the other way counts as inactive or inconclusive. Unless noted, % is set by controls: 0 for no effect and ±100 for the full control effect; potency is the fitted concentration of half-maximal effect.

SMILES | RECQ1 helicase | TRb-SRC2 inh | TexasRed fluor | BLM helicase inh
COC(=O)c1ccc(NC(=O)C(=O)NCCc2csc(-c3ccc(C(F)(F)F)cc3)n2)cc1 | / | -6% | 3% | -1%
COc1cccc(N2CCN(C(=O)c3ccc(CS(=O)c4cccc(Cl)c4)o3)CC2)c1 (centres undefined) | / | 2% | -1% | 1%
NC(=O)CSc1ncc2c(n1)-c1ccccc1N(Cc1ccc(F)cc1)S2(=O)=O | / | 3% | -1% | -3%
COc1cc(OC)c(-c2cc(C(=O)NCc3ccc(F)cc3)c3c(-c4ccccc4)[nH]nc3n2)cc1OC | / | -27% | 3.5µM*[quencher] | -2%
CC(C)Oc1ccc(CNC(=O)CN2C(=O)c3cccnc3Oc3ccc(Cl)cc32)cc1 | / | -1% | 20µM*[quencher] | -4%
COc1cc(C/C=C\c2ccccc2)c(OC)cc1O | ? | 7% | -3% | -1%
O=C1NN(c2ccccc2)C(=O)/C1=C/c1ccc(-c2ccc(C(=O)O)cc2)o1 | / | / | / | -7%
CC(=O)Nc1ccc(S(=O)(=O)NC2=NCN(C(C)C)CN2)cc1 | / | -4% | 13µM*[quencher] | -2%
O=C(NCc1ccco1)c1cccn2c(=O)c3cc4ccccc4cc3nc12 | ? | -10% | -12% | 20µM*
COc1cc(/C=C2/SC(=S)N(c3c(C)n(C)n(-c4ccccc4)c3=O)C2=O)ccc1O | 22µM* | ? | 19% | -9%
COc1ccc(N2CCN(C(CNC(=O)C(=O)NCc3cccnc3)c3cccnc3)CC2)cc1 (centres undefined) | / | -20% | 56µM*[quencher] | 3%
CCc1ccc(NC(=O)C(=O)NCC(c2cccnc2)N2CCN(C)CC2)cc1 (centres undefined) | / | -20% | -82% | -18%
Cc1ccc(C(=O)O)cc1-c1ccc(/C=C2/NC(=O)N(c3ccccc3)C2=O)o1 | 18µM* | 12% | -5% | 12%
CC1(C)Cc2c(C#N)c(N)n(-c3ccccc3)c(=S)c2CO1 | -3% | -2% | -2% | -7%
Cc1ccc(C)c(N2CCN(c3ncnc4c3nc3n4CCCC3)CC2)c1 | / | -7% | 20µM*[quencher] | -6%
O=C1c2sc3nc4n(c(=O)c3c2CCC1Br)CCCCC4 (centres undefined) | -12% | -13% | -2% | 25µM*
O=C1C(=O)N(C2CCN(C(=O)c3cccc(Cl)c3)CC2)CCN1Cc1ccc(F)cc1 | / | 2% | -1% | -3%
COc1ccc(CCNC(=O)c2cc(Nc3ccccc3)nc3ccccc23)cc1OC | / | -18% | 0.0008µM*[quencher] | -7%
Cc1cccc(NC(=O)CN2C(=O)c3cccc4cccc2c34)c1C | / | 3% | 6% | -6%
Cc1ccc(CSc2nc3c(c(=O)[nH]2)C(c2cccc(F)c2F)CC(=O)N3)cc1 (centres undefined) | / | ? | 8.9µM*[quencher] | 0%
CCC(=O)Nc1cccc(C2=NOC3(C2)C[C@@H](C(N)=O)N(C(=O)COc2ccc(Cl)cc2)C3)c1 (some centres undefined) | -12% | 1% | -1% | -1%
CN(C)CCCn1cc(C2=C(c3c[nH]c4ccccc34)C(=O)NC2=O)c2ccccc21 | 28µM*! | 4% | -2% | -14%
Cc1nc(N=Nc2cc(S(=O)(=O)O)c3cc([N+](=O)[O-])cc(S(=O)(=O)O)c3c2)c(COP(=O)(O)O)c(C=O)c1O | ? | 11% | 28µM*[quencher] | 72%
Cc1c2cc(O)c(=O)cc-2oc2cc(O)c(O)cc12 | 10µM* | -13% | 9% | 14µM*
CCc1oc(C(=O)O)cc1CN(CC)CC | 1% | 1% | 0% | -3%
SMILES | RECQ1 helicase | TRb-SRC2 inh | TexasRed fluor | BLM helicase inh
CCc1ccc2occ(CC(=O)NCc3ccccc3)c2c1 | / | 5% | 9% | -3%
CC1=Nc2cc(C(=O)NC3CCCC3)ccc2Sc2ccc(Br)cc21 | / | -7% | 0% | -13%
CC(=O)O[C@H]1CC[C@H]2[C@@H]3CCc4cc(O)ccc4[C@H]3CC[C@]12C | -16% | 4% | -2% | -3%
CS(=O)(=O)N1CCN(c2ccc([N+](=O)[O-])c(NCc3ccccc3)c2)CC1 | -13% | -18% | 1% | -4%
Nc1c(C(=O)Nc2nc3ccccc3s2)sc2nc(-c3cccs3)ccc12 | i | ? | 32µM*[quencher] | 3%
O=S(=O)(/N=C/c1c(O)ccc2ccccc12)c1cccs1 | i | 28µM* | ? | -7%
O=S(c1ccc(Cl)cc1)c1cc(Cl)c(Cl)cc1Cl (centres undefined) | / | -2%[201 µM] | 2%[201 µM] | /
Cc1nc2c(c(=O)n1CCC1=CCCCC1)c1nc3ccccc3nc1n2/N=C/c1ccco1 | 28µM* | 25% | -28% | -23%
CCCn1c2ccccc2c2cnn(CC(=O)Nc3cc(OC)c(OC)c(OC)c3)c(=O)c21 | / | -8% | 18µM*[quencher] | -14%
O=C(Cn1c(=O)n(Cc2ccco2)c(=O)c2c3c(sc21)CCCCC3)c1ccccc1 | -28% | 2% | -6% | -22%
CC(=O)N1CCc2c(sc3c2c(=O)n(CCc2ccccc2)c(=O)n3Cc2ccc(F)cc2)C1 | / | -7% | 0% | -14%
COc1cccc(CN(C(=O)c2oc3cc(C)ccc3c2C)C2CCS(=O)(=O)C2)c1 (centres undefined) | / | -3% | 5% | -9%
Cc1ccc2c(c1)C1C=CCC1C(C(=O)O)N2 (centres undefined) | 8.9µM* | -9% | -27% | 14µM*
Cc1ccc(C)c(N2CCN(c3ncnc4c3nc3n4CCCCC3)CC2)c1 | / | 11% | 4% | -10%
Cc1sc(-n2c(C)cc(/C=C3\SC(=S)NC3=O)c2C)c(C#N)c1C | 28µM* | 5% | -2% | -29%
O=S(=O)(c1ccc(-c2cc(C(F)(F)F)on2)s1)N1CCN(c2ccc(F)cc2)CC1 | / | 2% | -4% | -2%
COc1cc(OC)c(NC(=O)CSc2nc3ccncc3[nH]2)cc1Cl | / | 7% | -2% | -2%
O=C(NC1CCCCCC1)c1ccc2c(c1)sc1nc(-c3ccc(F)cc3)cn12 | / | -12% | 1µM*[quencher] | -1%
COc1cc(/C=C2\SC(=S)N(NS(=O)(=O)c3ccc(C)cc3)C2=O)ccc1O | 22µM* | 8% | 7% | -17%
COc1ccc(CCNC(=O)c2csc3c2CCCC3)cc1 | -3% | 5% | -2% | -8%
CCOC(=O)C1=C(CSc2nc(CC)c(C)cc2C#N)OC(N)=C(C#N)C1c1ccccc1 (centres undefined) | -23% | -10% | -1% | -13%
CN(CC(=O)NCc1ccc(F)cc1)S(=O)(=O)c1ccc2[nH]c3c(c2c1)CCCC3 | / | -7% | 18µM*[quencher] | -7%
COc1ccc(-c2noc(CCC(=O)Nc3ccccc3Cl)n2)cc1OC | / | -28%[53 µM] | 0.004µM*[quencher] | -2%
Cc1cccc(NC(=O)Cn2c(=O)n(Cc3nc(-c4ccccc4)no3)c(=O)c3ccccc32)c1 | / | -5% | 2% | -1%
C=C(C)C(=O)OCCN(C)C | / | 5%[201 µM] | 4%[201 µM] | /
O=C(c1ccc2c(=O)n(CCc3ccccc3)c(=O)[nH]c2c1)N1CCN(c2ccccc2)CC1 | / | / | / | -5%
COc1cc(C2NC(=O)NC(C)=C2C(=O)OCc2ccccc2)ccc1O (centres undefined) | i | -25% | 1% | 14µM*
O=C(O)c1cccc(-n2cccc2/C=C2/NC(=O)N(c3cccc(Cl)c3)C2=O)c1 | 32µM* | -2% | -3% | -11%
CCOc1cccc(C(=O)N(Cc2ccc(CC)cc2)C2CCS(=O)(=O)C2)c1 (centres undefined) | / | 0% | 3% | 3%

Compound activity deposited in PubChem by National Center for Advancing Translational Sciences (NCATS).
